PubChem BioAssay AID504913 (The Scripps Research Institute Molecular Screening Center, 2011)
The other results are listed elsewhere or left out. Values without a mark were called inactive. Activity calls are given as the source filed them. Cut-off read from the data, not from the text of the source: active = activation above about 18%; inactive = the rest.

Assay: OPRM1-OPRD1 heterodimerization promoters, counter-screen for HTR5A agonist project, cell-based, luminescence (AID 504913)
Details: U2OS counter-screen cells, complementation luminescence, 3 h; at 9.3 µM; stronger effect = higher value

Row | Structure (SMILES) | activation
1 | O=C(OC12CC3CC(CC(C3)C1)C2)c1ccc(NCc2cc(O)ccc2O)cc1 | 8.31%
2 | COc1ccc2[nH]cc(CCN3C(=O)c4ccc(C(=O)O)cc4C3=O)c2c1 | 1.66%
3 | COc1cccc(/C=N/NC(=O)c2[nH]nc3c2CCc2ccccc2-3)c1O | -4.02%
4 | O=C(CC(O)(C(F)(F)F)C(F)(F)F)Nc1ccc(Cl)c(Cl)c1 | -1.36%
5 | O=C(CC1Nc2ccccc2NC1=O)Nc1ccccc1 (stereo not given) | 2.23%
6 | CCCOc1ccc(C(=O)C(CCC(CNCC)C(=O)c2ccc(OCCC)cc2)CNCC)cc1 (stereo not given) | -0.5%
7 | Cc1ccc(C(=O)N/C(=C/c2ccco2)C(=O)NCCc2c[nH]c3ccccc23)cc1C | 0.35%
8 | COc1ccccc1S(=O)(=O)NCc1ccc(C(=O)N(C)Cc2ccc(F)cc2)cc1 | 3.43%
9 | COc1ccc(/C=C(\C#N)c2c[nH]c3ccccc23)cc1 | 6.75%
10 | O=C(c1cccnc1)N(c1cc2sc(=O)oc2c2ccccc12)S(=O)(=O)c1ccccc1 | 4.54%
11 | Cc1c(C(=O)OCC(=O)N2CCCC2=O)oc2ccccc12 | 1.27%
12 | COC(=O)c1cc(S(=O)(=O)N2CCN(c3cc(C)ccc3C)CC2)c[nH]1 | 0.96%
13 | C/C(=N\NC(=O)CNc1cccc2ccccc12)c1ccc(Br)s1 | -1.65%
14 | COc1cccc(OCC(=O)Nc2ccccc2C(N)=O)c1 | 0.46%
15 | Cc1ccc(CCC(=O)Nc2ncc(Cc3cc(Cl)ccc3Cl)s2)o1 | 32.2% (active)
16 | CC(=O)c1c(C)[nH]c(C(=O)OCC(=O)Nc2c(C)cccc2C)c1C | 1.59%
17 | CCN(CC(=O)Nc1cccc(S(=O)(=O)N2CCCCC2)c1)Cc1ccccc1 | 4.65%
18 | CCOC(=O)c1cnc2sccn2c1=O | 1.07%
19 | Cc1ccc(-c2csc(SCC(=O)Nc3cc(C)on3)n2)cc1 | 0.69%
20 | COc1c(Cl)cc(C(=O)Nc2ccc(Cl)cn2)cc1Cl | 9.05%
21 | CC1(C)C2CCC1(CS(=O)(=O)NCCc1c[nH]c3ccccc13)C(=O)C2 (stereo not given) | 0.82%
22 | CN1c2ccc(C=O)c3c(C=O)ccc(c23)N(C)C1(C)C | 107% (active)
23 | c1cc(-c2nn[nH]n2)ccc1CN1CCCCC1 | 0.2%
24 | CCC(C)NC(=O)CCCc1ccccc1 (stereo not given) | 1.02%
25 | O=C(Nc1ccc(C(=O)N2CCOCC2)cc1)Nc1cccc(C(F)(F)F)c1 | 0.41%
